GBA enhancer – increases beta-glucosidase activity in Gaucher fibroblasts | P04062 | L444P Gaucher fibroblasts, 4-MU-glucoside fluorescence, 3 days | activation, % at 10 µM | 0.44% of 30,000 active; in the data active means activation above about 65%;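 further: 0% = vehicle wells and 100% = positive control wells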
Target sequence (P04062 whole entry L483P): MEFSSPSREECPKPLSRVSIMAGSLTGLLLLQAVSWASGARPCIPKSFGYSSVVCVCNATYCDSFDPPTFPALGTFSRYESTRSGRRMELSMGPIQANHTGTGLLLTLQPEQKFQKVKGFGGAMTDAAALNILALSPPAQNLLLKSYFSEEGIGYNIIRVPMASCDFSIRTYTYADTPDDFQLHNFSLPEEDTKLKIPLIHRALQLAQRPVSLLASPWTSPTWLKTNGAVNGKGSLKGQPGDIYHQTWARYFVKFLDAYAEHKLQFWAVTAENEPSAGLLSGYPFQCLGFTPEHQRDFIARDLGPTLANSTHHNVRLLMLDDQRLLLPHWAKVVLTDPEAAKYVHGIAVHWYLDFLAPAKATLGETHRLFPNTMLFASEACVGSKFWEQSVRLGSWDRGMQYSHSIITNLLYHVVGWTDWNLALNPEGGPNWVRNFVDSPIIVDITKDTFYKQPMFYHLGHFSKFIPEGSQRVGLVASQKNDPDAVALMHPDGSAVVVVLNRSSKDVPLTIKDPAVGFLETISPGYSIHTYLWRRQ
* = called active by the depositor. The sample as a whole holds a higher share of hits than the screen did.

What do the screens show for `CCN(CC)C(=O)CSc1nnc(-c2ccco2)n1Cc1ccco1`?
GBA enhancer: -7.6

How did CC1CCN(C(=O)c2cc3ccccc3o2)CC1 do in these assays?
GBA enhancer: 1.0

How did CN(C)c1ccc(-c2nc3ccccc3n2C)cc1 do in these assays?
GBA enhancer: 80.7*

Results for Cc1c(Cl)cccc1N(CC(=O)N1CCCCCC1)S(C)(=O)=O ?
GBA enhancer: -9.3

How did O=C(NCCCn1ccnc1)Nc1ccc(Cl)cc1 do in these assays?
GBA enhancer: 122.0*

Results for CCOc1ccc(C2CC(c3cccc(OC)c3OC)n3nnnc3N2)cc1Cl (stereo not given) ?
GBA enhancer: 5.9

What do the screens show for `Cc1cc(C)nc(-n2nc(C)cc2NC(=O)c2cc(=O)c3ccccc3o2)n1`?
GBA enhancer: 10.7

How did CCCn1c(SCC(=O)N2CCCCC2)nnc1-c1ccco1 do in these assays?
GBA enhancer: -44.0

How did O=S(=O)(NC1c2cccc3cccc(c23)C1N1CCNCC1)c1ccccc1 (stereo not given) do in these assays?
GBA enhancer: 74.1*

Results for O=C(Nc1cc(C(F)(F)F)ccc1N1CCOCC1)c1cncc(Br)c1 ?
GBA enhancer: -22.0

Results for S=c1[nH]nc(Cc2ccccc2)n1Cc1ccco1 ?
GBA enhancer: 100.5*

How did CC(=O)Nc1cccc(OCC(O)Cn2cnc3ccccc32)c1 (stereo not given) do in these assays?
GBA enhancer: -12.4

How did O=C1OCCN1CCN(CN1C(=O)CCC1=O)CN1C(=O)CCC1=O do in these assays?
GBA enhancer: -15.3

How did COC(=O)c1ccc(NC(=O)CN2CCN(S(=O)(=O)c3cc(Cl)ccc3OC)CC2)cc1 do in these assays?
GBA enhancer: -18.1

How did Cc1cc2ccccc2c(=O)n1CC(=O)NCC(=O)N1CCN(c2ccccc2)CC1 do in these assays?
GBA enhancer: 74.7*

What do the screens show for `Cc1cc(N2CCN(C3CCCC3)CC2)n2nc(C)c(-c3ccccc3)c2n1`?
GBA enhancer: 8.3

How did COCc1cc(C)nc(NC2CCCCC2)c1C#N do in these assays?
GBA enhancer: 101.2*

Results for Cc1cc(NC(=O)CN2CCN(Cc3ccccc3)CC2)nc2c1c(=O)oc1ccccc12 ?
GBA enhancer: 11.0

Results for CC(=O)c1ccc(Oc2ncnc3sccc23)c(CN2CCOCC2)c1 ?
GBA enhancer: -22.2

How did O=C(CCS(=O)(=O)c1cccc2nonc12)N1CCCc2ccccc21 do in these assays?
GBA enhancer: 72.5*

How did CCOC(=O)C1=C(C)Nc2nc(SCC)[nH]c(=O)c2C1c1ccncc1 (stereo not given) do in these assays?
GBA enhancer: -36.1

Results for O=C(c1oc2ccccc2c1CSCc1ccccc1)N1CCN(c2ncccn2)CC1 ?
GBA enhancer: -4.4

What do the screens show for `CCOc1cc(-c2noc(-c3ccncc3)n2)cc(Br)c1OC`?
GBA enhancer: -0.5

Results for COc1ccc(CN(Cc2cc3cccc(C)c3[nH]c2=O)C(=O)N(C)C)cc1 ?
GBA enhancer: 72.3*

What do the screens show for `CCOC(=O)c1ccc(CNC(=O)c2cc3cccc(OC)c3oc2=O)o1`?
GBA enhancer: -0.3

How did Cc1onc(COc2ccccc2O)c1Br do in these assays?
GBA enhancer: -8.0

How did CS(=O)(=O)N(CC(=O)N1CCCCCC1)c1ccc(Br)cc1 do in these assays?
GBA enhancer: 0.9

How did O=C1CSc2ccccc2N1Cc1ccc(F)cc1 do in these assays?
GBA enhancer: 37.2

How did Cc1ccc2c(c1)C1OCCC1C1N2C(=O)C2C(C(=O)O)C3C=CC21O3 (stereo not given) do in these assays?
GBA enhancer: -45.9

How did CCN1CCCC1CNC(=O)C(NC(=O)C1CCC(C)CC1)C(C)C (stereo not given) do in these assays?
GBA enhancer: -7.3

Results for COc1cccc(-n2c(SCC(=O)OC(C)C)nnc2-c2cccnc2)c1 ?
GBA enhancer: -40.9

Results for COCCCn1c(SCC(=O)N2CCCCC2C)nnc1-c1ccco1 (stereo not given) ?
GBA enhancer: -3.1

Results for CCCOc1ccc2ccccc2c1/C=N/n1c(C)nnc1-n1nc(C)cc1C ?
GBA enhancer: -16.7

Results for CCOc1ccc(CCNC(=O)C2CCN(c3nn4c(=O)cc(C)nc4s3)CC2)cc1OCC ?
GBA enhancer: 3.4

How did COc1ccc(CCNC(=O)CSc2nnc(-c3ccc(F)cc3)o2)cc1OC do in these assays?
GBA enhancer: -11.5

How did COCc1cc(C)nc(N2CCN(c3ccccc3)CC2)c1C#N do in these assays?
GBA enhancer: -0.3

Results for CCOC(=O)C1CCCCN1Cc1ccccc1C(F)(F)F (stereo not given) ?
GBA enhancer: 13.8

Results for O=S(=O)(NC1c2cccc3cccc(c23)C1N1CCN(CCO)CC1)c1ccccc1 (stereo not given) ?
GBA enhancer: -22.0

Results for O=C(CCCN1Cc2ccccc2C1)c1ccc(F)cc1 ?
GBA enhancer: 18.6

Results for O=C(COc1ccc(Cl)cc1Cl)Nc1ccccn1 ?
GBA enhancer: 4.3

What do the screens show for `Cc1ccc(NC(=O)CN(C)S(=O)(=O)c2cccc3nsnc23)cc1C`?
GBA enhancer: -47.1

What do the screens show for `FC(F)(F)c1ccc(N2CCOCC2)c(Nc2nc3ccccc3n3cnnc23)c1`?
GBA enhancer: 75.2*

How did O=C(O)CN1C(=O)CSc2ccccc21 do in these assays?
GBA enhancer: -8.3

How did CCOC(=O)COc1ccc(-c2nnc(-c3ccccc3)o2)cc1 do in these assays?
GBA enhancer: 78.1*

How did CCOc1cc(C2NC(=O)NC(O)(C(F)(F)F)C2C(=O)c2ccc(OC)cc2)ccc1O (stereo not given) do in these assays?
GBA enhancer: -26.4

How did COCc1cc(C)nc(SCC(=O)Nc2ccccc2C)c1C#N do in these assays?
GBA enhancer: 52.1

Results for CCC(C)n1cnc2c(c1=O)c1nc3ccccc3nc1n2Cc1ccc2c(c1)OCO2 (stereo not given) ?
GBA enhancer: 82.6*

What do the screens show for `COc1ccc(C)cc1NC(=O)CN1CCN(S(=O)(=O)c2ccc(C(C)C)cc2)CC1`?
GBA enhancer: 20.9

Results for Cc1cccc2cc(CN(Cc3ccccc3)C(=O)N(C)C)c(=O)[nH]c12 ?
GBA enhancer: -7.8

What do the screens show for `Nc1nc(-c2ccc(Cl)cc2)nn1C(=O)c1cccnc1`?
GBA enhancer: 15.2

Results for Cn1c(-c2ccc(Br)o2)nc2ccccc21 ?
GBA enhancer: 5.0

What do the screens show for `COc1ccc(N(CC(=O)N2CCCC(C)C2)S(=O)(=O)c2c(C)nn(C)c2C)cc1` (stereo not given)?
GBA enhancer: -12.7

How did CNC(=O)CN(c1cccc2ccccc12)S(C)(=O)=O do in these assays?
GBA enhancer: -30.8

How did FC(F)(F)c1cc(-c2ccco2)nc(NCc2ccco2)n1 do in these assays?
GBA enhancer: 5.6

How did CC1=C(C(N)=O)C(c2cccnc2)n2nc(-c3cccc(C)c3)nc2N1 (stereo not given) do in these assays?
GBA enhancer: 27.4

What do the screens show for `O=C(Nc1ccc(N2C(=O)C3C4C=CC(C4)C3C2=O)cc1)Nc1cccnc1` (stereo not given)?
GBA enhancer: -3.9

Results for O=C(NCC(=O)N(Cc1cccs1)C(C(=O)NC1CCCC1)c1ccco1)c1cccs1 (stereo not given) ?
GBA enhancer: -3.4

What do the screens show for `Cc1ccc(C)c(/C(O)=C2\C(=O)C(=O)N(CCCn3ccnc3)C2c2ccncc2)c1` (stereo not given)?
GBA enhancer: 84.4*

How did CCCn1c2ccccc2c2nnc(SCC(=O)OCC)nc21 do in these assays?
GBA enhancer: -6.4

Results for CN1CCCN(C(=O)Cc2c(Cl)cccc2Cl)c2nc3ccccc3nc21 ?
GBA enhancer: -20.4
